Measurements published in PubChem BioAssay (Tox21).
“And” between values parts separate entries of the source, which are not always exact repeats. Equal entries are not always repeated. Inconclusive results are not listed. Entries that show only a call come without a potency. The source holds several records for some structures; these can differ, active in one and inactive in another. The source made the active and inactive calls. Unless noted, calls come from the whole dose curve.

Experiments:
[1] = Nuclear factor erythroid 2-related factor 2/antioxidant responsive element (Nrf2/ARE) small molecule agonists: qHTS cell viability counter screen in human keratinocytes (AID 1919968; active = well fitted curve in the direction sought with a large enough effect in the repeat runs; an effect the other way counts as inactive or inconclusive; note: nearly all actives have a fitted effect of over 55% in size; note: potency is the fitted concentration of half-maximal effect)
Method in brief: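 KeratinoSens cells (HaCaT keratinocytes stably carrying an ARE-luciferase reporter) were seeded at 1,500 cells/well and rested 5 h at 37 C/5% CO2. They were then exposed to compounds in DMSO for 23 h. Viability was read by CellTiter-Fluor fluorescence after 1 h.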

[2] = Nuclear factor erythroid 2-related factor 2/antioxidant responsive element (Nrf2/ARE) small molecule agonists: luciferase reporter gene qHTS assay in human keratinocytes (AID 1919969); note: nearly all actives have a fitted effect of over 35% in size
[3] = target: Gonadotropin-releasing hormone receptor (Homo sapiens) (UniProt P30968); test: Human gonadotropin-releasing hormone receptor (GnRHR) small molecule agonists, calcium flux assay in GnRHR-HEK293 cells (AID 1920063); note: nearly all actives have a fitted effect of over 35% in size
Method in brief: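 HEK293 cells stably expressing human GnRHR were plated 18 h at 37 °C, loaded with calcium dye 1 h at 37 °C, then given compound in agonist mode; fluorescence (Ex/Em 480/540) read kinetically for 3 min at 1 s intervals.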

[4] = target: KiSS-1 receptor (Homo sapiens) (UniProt Q969F8); test: Human kisspeptin (KISS1R) small molecule agonists, calcium flux assay in KISS1R-HEK293 cells (AID 1920064; active = well fitted curve in the direction sought with a large enough effect in the repeat runs; an effect the other way counts as inactive or inconclusive)
Method in brief: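 HEK293 cells stably expressing human KISS1R were plated 18 h at 37 °C, loaded with calcium dye for 1 h at 37 °C, then given compound by pin tool. Fluorescence (Ex/Em 480/540) was read kinetically for 3 min.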

[5] = G protein-coupled receptor (GPCR) small molecule agonists, calcium flux assay: HEK293 wild type cell line counter screen (AID 1920065)
Method in brief: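 Cells were plated and cultured 18 h at 37 C/5% CO2, then loaded with calcium dye for 1 h at 37 C. Compounds in DMSO were pin-transferred in agonist mode, and fluorescence (Ex/Em 480/540) was read kinetically for 3 min at 1 s intervals.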

[6] = p53 small molecule agonists, cell-based qHTS assay with human liver microsomes (AID 1963577);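 note: p53 response element beta-lactamase reporter cells with liver microsomes plus NADPH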
Method in brief: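 Reporter activation was measured by LiveBLAzer fluorescence intensity in p53RE-bla cells, which had been exposed to compounds for 16 h at 37 C alongside 0.5 mg/mL human liver microsomes and 0.5 mg/mL NADPH (final concentrations).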

[7] = p53 small molecule agonists, cell-based qHTS assay with rat liver microsomes (AID 1963578)
Method in brief: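 Compound in DMSO added to p53RE-bla cells 5 h post-plating; rat microsomes/NADPH 0.5 mg/mL final; 16 h, 37 C; LiveBLAzer 2 h RT.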

[8] = p53 small molecule agonists, cell-based qHTS assay with human liver microsomes: qHTS cell viability counter screen (AID 1963579); note: nearly all actives have a fitted effect of over 45% in size
Method in brief: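 HLM-supplemented (0.5 mg/mL final) and NADPH-supplemented (0.5 mg/mL final) p53RE-bla cultures, 4,000 cells per well, were dosed with compounds in DMSO for 16 h at 37 C; luminescent ATP detection (CellTiter-Glo, 30 min, room temperature) quantified surviving cells.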

[9] = p53 small molecule agonists, cell-based qHTS assay with rat liver microsomes: qHTS cell viability counter screen (AID 1963580); note: nearly all actives have a fitted effect of over 45% in size; note: potency is the fitted concentration of half-maximal effect
Method in brief: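 p53RE-bla HCT-116 cells were exposed 16 h at 37 C to compounds with rat liver microsomes (0.5 mg/mL) and NADPH (0.5 mg/mL). Viability was measured in the same wells as ATP content by CellTiter-Glo luminescence.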

[10] = p53 small molecule agonists, cell-based qHTS assay: qHTS cell viability counter screen (AID 1963581); note: nearly all actives have a fitted effect of over 45% in size
Method in brief: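 p53RE-bla HCT-116 cells were exposed to compounds for 16 h at 37 C; after the beta-lactamase FRET read in the same wells, CellTiter-Glo was added and luminescence (intracellular ATP) read after 30 min at room temperature.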

[11] = p53 small molecule agonists, cell-based qHTS assay (AID 1963582; active = well fitted activation curve with a large enough effect in the signal ratio in the repeat runs, not every such curve was filed as active; the % refers to the signal ratio; note: potency is the fitted concentration of half-maximal effect)
Method in brief: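 p53RE-bla beta-lactamase reporter cells rested 5 h at 37 C/5% CO2, then received compounds in DMSO by pin transfer and were incubated 16 h at 37 C. LiveBLAzer B/G FRET substrate was loaded for 2 h at room temperature before fluorescence reading.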

[12] = cAMP Responsive Elements (CRE) small molecule agonists, cell-based qHTS assay (AID 1963590)
Method in brief: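 CRE-bla HEK 293T cells in DMEM with 10% dialyzed FBS, NEAA, pyruvate and 25 mM HEPES were plated 18 h at 37 C/5% CO2, then exposed to compounds in DMSO for 3 h before LiveBLAzer B/G FRET substrate addition.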

[13] = cAMP Responsive Elements (CRE) small molecule antagonists, cell-based qHTS assay (AID 1963591; active = well fitted inhibition curve with a large enough effect in the signal ratio in the repeat runs, not every such curve was filed as active; the % refers to the signal ratio)
Method in brief: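 CRE-bla HEK293T cells were plated 18 h at 37 °C/5% CO2, pinned with compound in DMSO, then stimulated with NKH477 at 0.25 uM final for 3 h. LiveBLAzer B/G FRET substrate was added and plates incubated 2 h at room temperature.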

[14] = target: Beta-2 adrenergic receptor (Homo sapiens) (UniProt P07550); test: Adrenergic beta2 receptor (ADRB2) small molecule antagonists, cell-based qHTS assay (AID 1963592); note: series mostly up to about 92 µM; nearly all actives have a fitted effect of over 50% in size
Method in brief: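 Cells (CHO, stable ADRB2 overexpression) incubated 18-20hr at 37C; compounds added from DMSO; agonist mix (1nM isoproterenol, 100uM IBMX, 25uM Ro-20-1724) added; 0.5hr RT; d2-cAMP and anti-cAMP-cryptate added; 1hr RT; 665/615 nm read.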

[15] = target: Beta-2 adrenergic receptor (Homo sapiens) (UniProt P07550); test: Adrenergic beta2 receptor (ADRB2) small molecule agonists, cell-based qHTS assay (AID 1963593);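 note: CHO cells stably overexpressing human ADRB2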
Method in brief: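 CHO cells stably over-expressing ADRB2 were plated overnight at 37C, then dosed with compounds plus a stimulation mix containing 100uM IBMX and 25uM Ro-20-1724 for 0.5hr at room temperature. cAMP was measured by HTRF competition, 1hr.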

[16] = target: D(2) dopamine receptor (Homo sapiens) (UniProt P14416); test: Dopamine D2 receptor (DRD2) small molecule agonists, cell-based qHTS assay (AID 1963594); note: nearly all actives have a fitted effect of over 35% in size
Method in brief: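 HEK293 cells stably expressing human DRD2, pre-treated with PDE inhibitor Ro20-1724 (0.1 mM final) and compound 10 min at room temperature, then stimulated with NKH477 (200nM […]) for 30 min. cAMP read by HTRF (665/620 nm).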

[17] = target: D(2) dopamine receptor (Homo sapiens) (UniProt P14416); test: Dopamine D2 receptor (DRD2) small molecule antagonists, cell-based qHTS assay (AID 1963595; active = well fitted inhibition curve with a large enough effect in the signal ratio in the repeat runs, with a control signal flat; the % refers to the signal ratio)
Method in brief: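 Human DRD2 antagonist qHTS measuring cAMP by HTRF. The cells are exposed to compound for 10 min, then to NKH477 (200 nM) and quinpirole (12 nM) for 30 min at RT, with Ro20-1724 (0.1 mM) present throughout.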

D(2) dopamine receptor (Homo sapiens), sequence (P14416 whole entry, looked up): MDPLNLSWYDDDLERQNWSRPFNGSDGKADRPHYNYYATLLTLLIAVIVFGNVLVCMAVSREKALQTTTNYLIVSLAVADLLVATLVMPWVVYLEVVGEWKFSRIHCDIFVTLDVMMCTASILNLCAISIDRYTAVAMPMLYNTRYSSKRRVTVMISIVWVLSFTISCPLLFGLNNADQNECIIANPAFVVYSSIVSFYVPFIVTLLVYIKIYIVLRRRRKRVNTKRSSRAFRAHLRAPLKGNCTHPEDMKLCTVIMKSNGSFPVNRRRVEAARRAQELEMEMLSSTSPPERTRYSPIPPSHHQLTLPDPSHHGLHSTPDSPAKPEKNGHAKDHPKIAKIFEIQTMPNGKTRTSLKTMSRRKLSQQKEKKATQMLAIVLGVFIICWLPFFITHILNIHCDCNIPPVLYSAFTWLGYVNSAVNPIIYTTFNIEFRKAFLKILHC
Beta-2 adrenergic receptor (Homo sapiens), sequence (P07550 whole entry, looked up): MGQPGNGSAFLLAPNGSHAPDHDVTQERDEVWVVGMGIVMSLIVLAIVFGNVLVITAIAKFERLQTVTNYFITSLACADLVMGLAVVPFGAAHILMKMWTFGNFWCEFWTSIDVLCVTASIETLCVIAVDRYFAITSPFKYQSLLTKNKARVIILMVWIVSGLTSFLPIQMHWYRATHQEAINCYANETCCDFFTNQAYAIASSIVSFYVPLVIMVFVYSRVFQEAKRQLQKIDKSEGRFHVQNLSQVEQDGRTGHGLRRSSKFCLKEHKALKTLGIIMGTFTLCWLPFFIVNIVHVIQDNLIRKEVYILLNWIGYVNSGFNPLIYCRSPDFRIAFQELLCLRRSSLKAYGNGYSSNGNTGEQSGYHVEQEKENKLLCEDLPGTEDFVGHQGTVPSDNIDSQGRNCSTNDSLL
Gonadotropin-releasing hormone receptor (Homo sapiens), sequence (P30968 whole entry, looked up): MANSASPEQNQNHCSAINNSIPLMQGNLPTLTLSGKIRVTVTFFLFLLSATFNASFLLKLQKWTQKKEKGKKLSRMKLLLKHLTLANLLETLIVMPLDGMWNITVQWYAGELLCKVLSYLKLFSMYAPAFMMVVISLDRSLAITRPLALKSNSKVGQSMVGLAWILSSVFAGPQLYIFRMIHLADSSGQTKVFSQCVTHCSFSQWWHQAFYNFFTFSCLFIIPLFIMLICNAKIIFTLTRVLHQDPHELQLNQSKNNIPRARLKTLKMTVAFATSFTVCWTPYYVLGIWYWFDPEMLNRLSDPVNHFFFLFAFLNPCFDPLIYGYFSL
KiSS-1 receptor (Homo sapiens), sequence (Q969F8 whole entry, looked up): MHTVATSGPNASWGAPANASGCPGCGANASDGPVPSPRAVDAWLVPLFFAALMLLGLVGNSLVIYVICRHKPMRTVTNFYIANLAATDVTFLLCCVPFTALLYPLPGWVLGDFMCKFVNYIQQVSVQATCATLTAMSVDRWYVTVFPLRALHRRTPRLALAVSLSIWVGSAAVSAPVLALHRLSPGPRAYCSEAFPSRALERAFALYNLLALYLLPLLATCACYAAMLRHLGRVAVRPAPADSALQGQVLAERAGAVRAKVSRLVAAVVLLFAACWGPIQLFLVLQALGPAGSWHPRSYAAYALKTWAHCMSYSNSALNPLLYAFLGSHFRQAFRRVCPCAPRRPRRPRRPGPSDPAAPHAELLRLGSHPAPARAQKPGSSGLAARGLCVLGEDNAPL

Compound | Potency [1] | Potency [2] | Potency [3] | Potency [4] | Potency [5] | Potency [6] | Potency [7] | Potency [8] | Potency [9] | Potency [10] | Potency [11] | Potency [12] | Potency [13] | Potency [14] | Potency [15] | Potency [16] | Potency [17]
C[C@]12C=CC(=O)C=C1CC[C@H]1[C@@H]3C[C@@H](O)[C@](O)(C(=O)CO)[C@@]3(C)C[C@H](O)[C@@]12F | inactive | inactive | inactive | inactive | inactive | inactive | inactive | inactive | inactive | inactive | inactive | inactive | inactive | inactive | inactive | inactive | inactive
CC(=O)[C@@]1(O)CC[C@H]2[C@@H]3C[C@H](C)C4=CC(=O)C=C[C@]4(C)[C@@]3(F)[C@@H](O)C[C@@]21C | inactive | inactive | inactive | inactive | inactive | inactive | inactive | inactive | inactive | inactive | inactive | inactive | inactive | inactive | inactive | inactive | inactive
COc1cc(OC)c(C(=O)CCCN2CCCC2)c(OC)c1 | inactive | inactive | inactive | inactive | inactive | inactive | inactive | inactive | inactive | inactive | inactive | inactive | inactive | inactive | inactive | inactive | inactive
NC(=O)c1ccccc1O | inactive | inactive | inactive | inactive | inactive | inactive | inactive | inactive | inactive | inactive | inactive | inactive | inactive | inactive | inactive | inactive | inactive
CCCN(CCC)S(=O)(=O)c1ccc(C(=O)O)cc1 | inactive | inactive | inactive | inactive | inactive | inactive | inactive | inactive | inactive | inactive | inactive | inactive | inactive | inactive | inactive | inactive | inactive
Cn1c(=O)c2[nH]cnc2n(C)c1=O | inactive | inactive | inactive | inactive | inactive | inactive | inactive | inactive | inactive | inactive | inactive | inactive | inactive | inactive |  | inactive | inactive
O=c1[nH]cc(F)c(=O)[nH]1 | 5.65 µM (active) and inactive | inactive | inactive | inactive | inactive | inactive | inactive | inactive | 47.5 µM (active) and inactive | inactive | 2.63 µM (active) and 7.93 µM (active) | inactive | inactive | inactive |  | inactive | inactive
C[C@@H](O)[C@H]1C(=O)N2C(C(=O)O)=C(S[C@@H]3CN[C@H](C(=O)N(C)C)C3)[C@H](C)[C@H]12 | inactive | inactive | inactive | inactive | inactive | inactive | inactive | inactive | inactive | inactive | inactive | inactive | inactive | inactive |  | inactive | inactive
